Experimental findings from PubChem BioAssay (NCI) are described below.

The panel holds about 83,000 compounds, 20% with a hit somewhere; the sample as a whole holds those more often.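 Values shown are percent growth following 48 h exposure of cells in 96-well plates to a single concentration of compound; below 10 was considered active.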 A number with no mark means an inactive call. Calls of active or inactive are those of the source.

Among the test systems are SK-MEL-2 melanoma; EKVX NSCLC; SN12C renal; UO-31 renal; TK-10 renal; CAKI-1 renal; A498 renal; CCRF-CEM leukemia; MOLT-4 leukemia; SR leukemia; RPMI-8226 leukemia; OVCAR-8 ovarian; OVCAR-4 ovarian; SK-OV-3 ovarian; IGROV1 ovarian; OVCAR-3 ovarian; HS 578T breast; NCI/ADR-RES ovarian; OVCAR-5 ovarian.
Common to all, as to assay: NCI-60 one-dose screen, 48 h (100 = growth as untreated, 0 = no growth, -100 = all killed)
Holding throughout (details): 10 µM unless noted

`O=C(Cn1cc(CSc2nc3ccccc3o2)nn1)Nc1ccc(F)cc1F`: the growth in the experiment on SK-MEL-2 melanoma is 114%; in the experiment with EKVX NSCLC, 119%; with SN12C renal, 96.4%; in the experiment with UO-31 renal, 103%; in the experiment on TK-10 renal, 117%; in the experiment with CAKI-1 renal, 105%. Besides, the growth in the experiment with A498 renal was 112%; with CCRF-CEM leukemia it was 113%; in the experiment with MOLT-4 leukemia, 120%; in the experiment with SR leukemia, 109%; in the experiment on RPMI-8226 leukemia, 114%; in the experiment on OVCAR-8 ovarian, 103%. For the same molecule, the growth in the experiment on OVCAR-4 ovarian was 108%; with SK-OV-3 ovarian it was 124%; in the experiment on IGROV1 ovarian, 114%; in the experiment with OVCAR-3 ovarian, 119%; in the experiment on HS 578T breast, 107%; with NCI/ADR-RES ovarian it was 101%.
Take `COc1cc2ncnc(Nc3ccc(S(=O)(=O)Nc4cc(C)on4)cc3)c2cc1OCCCN1CCN(c2ccc(F)cc2)CC1`: the growth is 113% in the experiment with SK-MEL-2 melanoma; 109% in the experiment on EKVX NSCLC; 100% in the experiment with SN12C renal; 77.5% with UO-31 renal; 115% in the experiment with TK-10 renal; 87.7% in the experiment with CAKI-1 renal. Further, the growth in the experiment with A498 renal is 91.9%; in the experiment with CCRF-CEM leukemia it was 103%; with MOLT-4 leukemia it was 102%; in the experiment on SR leukemia it was 107%; with RPMI-8226 leukemia, 114%; with OVCAR-8 ovarian, 103%. Besides, the growth with OVCAR-5 ovarian is 102%; in the experiment on OVCAR-4 ovarian it was 116%; in the experiment with SK-OV-3 ovarian it was 93%; in the experiment with IGROV1 ovarian, 107%; in the experiment with OVCAR-3 ovarian, 87.6%; in the experiment with HS 578T breast, 90.7%. Also, the growth in the experiment on NCI/ADR-RES ovarian was 107%.
With `Oc1ccc(Cl)cc1/C=N\NC(=S)N/N=C/c1cc(Cl)ccc1O`, the growth with SK-MEL-2 melanoma is 26.2%; in the experiment on EKVX NSCLC it was 50.3%; in the experiment with SN12C renal it was 45.9%; in the experiment with UO-31 renal it was 16.1%; in the experiment with TK-10 renal, 31%; in the experiment with CAKI-1 renal, -7.22% (active). The growth in the experiment on A498 renal is 37.5%; in the experiment on CCRF-CEM leukemia, 8.57% (active); in the experiment on MOLT-4 leukemia, 11.8%; in the experiment on SR leukemia, 20.2%; in the experiment with RPMI-8226 leukemia it was 29.8%; in the experiment with OVCAR-8 ovarian it was 17.6%. Also, the growth was 69.7% in the experiment with OVCAR-5 ovarian; 29.6% with OVCAR-4 ovarian; 58.6% in the experiment with SK-OV-3 ovarian; 22.2% in the experiment with IGROV1 ovarian; 12.7% in the experiment on OVCAR-3 ovarian; 57.9% in the experiment on HS 578T breast. Besides, in the experiment on NCI/ADR-RES ovarian, the growth is 14.7%.
On to `Cc1ccc(Nn2c(SCC(=O)Nc3nc(-c4ccccc4)cs3)nc(C)c2C)cc1`, for which the growth with SK-MEL-2 melanoma is 81.4%; in the experiment on EKVX NSCLC, 49.7%; in the experiment on SN12C renal, 64.3%; with UO-31 renal, 51.6%; in the experiment with TK-10 renal, 72.7%; in the experiment with CAKI-1 renal, 53.6%. Besides, the growth in the experiment with A498 renal is 92.5%; in the experiment on CCRF-CEM leukemia, 57.7%; in the experiment on MOLT-4 leukemia it was 54.7%; in the experiment with SR leukemia, 72.6%; in the experiment on RPMI-8226 leukemia, 55.8%; in the experiment on OVCAR-8 ovarian, 55.5%. Also, the growth in the experiment with OVCAR-5 ovarian is 81.8%; in the experiment with OVCAR-4 ovarian, 32%; with SK-OV-3 ovarian it was 64.1%; in the experiment on IGROV1 ovarian it was 86%; in the experiment on OVCAR-3 ovarian, 78.5%; with HS 578T breast, 106%. In the experiment with NCI/ADR-RES ovarian, the growth is 34.4%.
`CCCNc1nc2ccccc2c2c1S(=O)(=O)c1ccc(Cl)cc1C2=O`: the growth in the experiment on SK-MEL-2 melanoma is 8.94% (active); in the experiment on EKVX NSCLC it was 25.8%; with SN12C renal it was -1.38% (active); in the experiment on UO-31 renal, 10.9%; in the experiment on TK-10 renal, 17.3%; in the experiment on CAKI-1 renal, 18.2%. Moreover, the growth was 31.1% in the experiment with A498 renal; -5.94% (active) in the experiment on CCRF-CEM leukemia; 4.02% (active) in the experiment on MOLT-4 leukemia; 8.34% (active) in the experiment with SR leukemia; -10.2% (active) with RPMI-8226 leukemia; 3.78% (active) in the experiment on OVCAR-8 ovarian. For the same molecule, the growth with OVCAR-5 ovarian is 8% (active); in the experiment with OVCAR-4 ovarian it was 13.1%; in the experiment with SK-OV-3 ovarian it was 32.2%; with IGROV1 ovarian it was 24.6%; with OVCAR-3 ovarian, -17% (active); with HS 578T breast it was 7.32% (active). Moreover, the growth in the experiment on NCI/ADR-RES ovarian is 8.31% (active).
Turning to `O=C1NC(=C(Cl)Cl)/C(=N\S(=O)(=O)NCc2ccccc2)N1`, the growth in the experiment on SK-MEL-2 melanoma was 103%; in the experiment with EKVX NSCLC, 118%; with SN12C renal, 90.7%; with UO-31 renal it was 94.1%; with TK-10 renal it was 107%; with CAKI-1 renal it was 101%. Moreover, the growth in the experiment on A498 renal is 104%; in the experiment on CCRF-CEM leukemia it was 75%; in the experiment on SR leukemia it was 65.3%; with RPMI-8226 leukemia, 75.6%; in the experiment on OVCAR-8 ovarian, 94.6%; in the experiment with OVCAR-5 ovarian, 98.4%. Besides, the growth with OVCAR-4 ovarian is 108%; with SK-OV-3 ovarian it was 97.1%; with IGROV1 ovarian it was 102%; with OVCAR-3 ovarian, 105%; in the experiment on HS 578T breast, 122%; with NCI/ADR-RES ovarian it was 109%.
For the molecule `Cc1cc(N2CCN(CC(=O)Nc3ccc4c(ccn4C)c3)CC2)nc(N2CCCCCC2)n1`, the growth in the experiment with SK-MEL-2 melanoma was 92.1%; in the experiment on EKVX NSCLC it was 86.2%; with SN12C renal it was 98%; in the experiment on UO-31 renal it was 67.1%; with TK-10 renal, 87.2%; with CAKI-1 renal it was 84.6%. Moreover, the growth in the experiment with A498 renal is 46.3%; in the experiment with CCRF-CEM leukemia it was 35.3%; in the experiment with MOLT-4 leukemia, 85.3%; with SR leukemia, 122%; in the experiment with RPMI-8226 leukemia, 76.1%; in the experiment on OVCAR-8 ovarian it was 83.3%. Besides, the growth in the experiment on OVCAR-5 ovarian is 100%; in the experiment with OVCAR-4 ovarian it was 92.2%; with SK-OV-3 ovarian it was 84.4%; in the experiment on IGROV1 ovarian it was 83.5%; in the experiment with OVCAR-3 ovarian it was 82.6%; in the experiment with HS 578T breast, 96.8%. For the same molecule, the growth with NCI/ADR-RES ovarian was 91.5%.
`CSc1nnc(-c2cc3c([nH]c4ccccc43)c(-c3cccc(O)c3)n2)n1-c1ccccc1`: the growth was 12.9% in the experiment on SK-MEL-2 melanoma; 45.8% in the experiment on EKVX NSCLC; 43.7% in the experiment with SN12C renal; 39.7% in the experiment on UO-31 renal; 62.2% with TK-10 renal; 44.6% in the experiment with CAKI-1 renal. The growth was 25.5% in the experiment with A498 renal; 21.8% in the experiment with CCRF-CEM leukemia; 26.6% in the experiment with MOLT-4 leukemia; 21.7% in the experiment with SR leukemia; 16.2% in the experiment with RPMI-8226 leukemia; 47.1% with OVCAR-8 ovarian. Also, the growth in the experiment with OVCAR-5 ovarian is 58.7%; with OVCAR-4 ovarian it was 43.7%; in the experiment with SK-OV-3 ovarian, 47.4%; in the experiment on IGROV1 ovarian, 49.9%; in the experiment on OVCAR-3 ovarian it was -0.418% (active); in the experiment on HS 578T breast, 25.1%. The growth in the experiment on NCI/ADR-RES ovarian was 56.6%.
